Screening results deposited in PubChem BioAssay by National Center for Advancing Translational Sciences (NCATS).
This is a sample that favours compounds with a hit; in the whole collection about 8.3% have one here.
LASV entry inh: blocks Lassa virus binding to or entry into cells; Lassa virus pseudotype entry inhibition, cell reporter; actives 1.2% (n = 300,000); Potency, µM (titrated, usually from 37.9 µM), actives largely listed as inhibitors; calls by dose curve; tested in HEK293 cells; note: nearly all actives have a fitted effect of over 50% in size
HCMV antiviral: inhibitors of human cytomegalovirus | HFF cells, HCMV-luciferase reporter, 72 h; stronger effect = lower value | activity change, negative = inhibition, % at 57.5 µM | actives 4.5% (n = 410,000); in the data active = activity change below about -60%; inconclusive = no clear call, values can overlap the other calls; inactive = above about -39%
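Two-dose cell screen: HFF monolayers treated with compounds and infected with luciferase-expressing HCMV at 1 PFU/cell, 72 h at 37C, then lysed for luciferase measurement.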
HCV inh: HCV inhibition. actives 3.4% (n = 340,000). Potency, µM (highest dose often 41.8 µM), most hits filed as inhibitors. Huh7.5.1 HCVcc-Cre infection, luciferase reporter, 44 h. AID 651820
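Infectious HCVcc-Cre (~0.5 moi) was added to cells just after compound, with cells seeded 4 h earlier at 1,000 per well. Luciferase activity after 44 h culture reported infection; substrate was incubated 15 min at room temperature before reading.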
FMDV antiviral: antivirals against foot and mouth disease virus; FMDV antiviral cell-based qHTS; Potency, µM (top dose mostly 57.9 µM), actives largely listed as inhibitors; actives 1.2% (n = 410,000); calls by dose curve; tested in HEK293T cells; note: read-out not given here; nearly all actives have a fitted effect of over 45% in size
MARV entry inh: blocks Marburg virus binding to or entry into cells; Marburg virus pseudotyped entry inhibition, cell reporter; Potency, µM (top dose mostly 37.8 µM), actives largely listed as inhibitors; actives 1.8% (n = 300,000); AID 540276; calls by dose curve; tested in HEK293 cells
Giardia FBPA inh: blocks Giardia fructose-bisphosphate aldolase activity. purified Giardia FBPA. actives 0.71% (n = 290,000). AID 2451. Potency, µM (doses to about 59.6 µM), actives largely listed as inhibitors. A8B2U2; note: nearly all actives have a fitted effect of over 55% in size
Target sequence (A8B2U2 whole entry, looked up): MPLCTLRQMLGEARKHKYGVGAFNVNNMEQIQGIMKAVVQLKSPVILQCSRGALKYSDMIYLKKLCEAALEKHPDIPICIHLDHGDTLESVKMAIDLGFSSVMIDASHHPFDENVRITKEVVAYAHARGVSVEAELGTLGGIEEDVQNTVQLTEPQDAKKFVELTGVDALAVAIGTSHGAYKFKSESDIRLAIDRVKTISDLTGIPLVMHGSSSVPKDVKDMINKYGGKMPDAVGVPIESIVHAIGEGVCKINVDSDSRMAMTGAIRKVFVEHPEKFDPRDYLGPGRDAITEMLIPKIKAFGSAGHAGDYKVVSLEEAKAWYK
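Giardia FBPA (40 nM reagent) was preincubated 10 min at RT with compound (up to 57.5 uM final), then substrate plus GAPDH/TPI/NAD/arsenate coupling system with diaphorase/resazurin was added; resorufin fluorescence (525/598 nm) was read after 20 min.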
A number is an active result; i = inactive; ? = inconclusive; nt = no result shown. Unless noted, calls come from the whole dose curve; as a rule, active = well fitted curve in the direction sought with a large enough effect; inconclusive = small, poorly fitted or top-dose-only effect, or another doubt; inactive = no such curve, though single readings can be large; an effect the other way counts as inactive or inconclusive.

SMILES	LASV entry inh	HCMV antiviral	HCV inh	FMDV antiviral	MARV entry inh	Giardia FBPA inh
C=CCn1c(O)c(N=Nc2ccccc2)c2ccccc21	i	i	i	i	i	i
O=c1c(-c2cc(F)cc(F)c2)nc2cncnc2n1Cc1ccc(F)cc1	nt	nt	nt	?	nt	i
COc1ccc(-c2c(-c3ccccc3)c(C(=O)C(=O)NCCCN(C)C)n3ccc4cc(OC)c(OC)cc4c23)cc1OC	i	-96	?	i	?	i
COc1cc2c(cc1OC)C1O[C@](CCCCN3C(=O)c4ccccc4C3=O)(C2)OC2=C1C(=O)CC(C)(C)C2	nt	nt	nt	nt	i	?
CNc1ccc(-c2nc3ccccc3s2)cc1	nt	nt	nt	nt	nt	i
CCOc1ccc(-c2cn3c(n2)sc2cc(C(=O)NCCCN(CC)CC)ccc23)cc1	?	nt	nt	i	nt	nt
COc1ccc(N2CC(NC(=O)c3ccc(OC(C)C)cc3)CC2=O)cc1 (centres undefined)	i	i	nt	i	nt	nt
CC(=O)c1cccc(N=c2scc(-c3ccc(S(=O)(=O)N4CCOCC4)cc3)n2CCO)c1	?	-98	1µM	20µM	?	i
COc1cc(/C=C(/C#N)c2nc3ccccc3[nH]2)ccc1Oc1ncccc1[N+](=O)[O-]	?	?	2.5µM	i	i	i
O=S1(=O)N[C@H](Cc2ccccc2)COc2cc(Br)ccc21	?	i	nt	nt	nt	nt
COC(=O)C1=C[C@@H](C(=O)OC)C2C3=C(C(=O)[C@@]2(C)NC(=O)c2ccccc2)[C@H](C)n2c(=O)n(-c4ccccc4)c(=O)n2[C@@H]3C1 (some centres undefined)	nt	nt	nt	nt	nt	i
C=C(C)CSc1cc(C)c(C#N)c2nc3ccccc3n12	?	-75	11µM	?	?	?
COc1ccc(C(=O)Nc2ncccc2C)cc1S(=O)(=O)N1CCCc2ccccc21	i	i	i	i	i	nt
O=C(Nc1ccc(N2CCN(C(=O)c3ccccc3)CC2)c(Cl)c1)c1ccco1	?	i	10µM	i	?	i
CC(C)(C)c1cc(CSC(=S)NC2CCS(=O)(=O)C2)c(Br)c(C(C)(C)C)c1 (centres undefined)	?	i	i	16µM	?	i
Cc1cccc(C(=O)N[C@H]2CC[C@@H](n3cc(C(=O)N4CCCC4)nn3)CC2)c1	nt	nt	nt	i	nt	nt
Cn1nc(C(F)(F)F)c2cc(C(=O)Nc3ccc(F)c(Cl)c3)sc21	?	-75	?	?	?	i
CSC(=S)NCc1cccnc1	?	-82	?	i	?	i
CCOc1ccc(CCNC(=O)CCc2c(C)nc3cc(-c4ccccc4OC)nn3c2C)cc1	?	i	nt	i	?	nt
O=C(CCCC(=O)N(c1ccc2c(c1)OCCO2)C(C(=O)NC1CCCCC1)c1ccc(Cl)cc1)Nc1ccccn1 (centres undefined)	?	-69	i	nt	?	i
CC(=O)Nc1ccc(NC(=O)COC(=O)/C(=C/c2ccccc2)n2nnnc2C)cc1	?	i	i	20µM	?	nt
Cc1cc(O)cc(O)c1C(=O)Cc1ccccc1	?	-71	i	i	?	i
CCC(=O)N1c2ccccc2CC1C(=O)NCCc1ccccc1Cl (centres undefined)	i	i	nt	i	nt	nt
COc1ccc(Cl)cc1Nc1nc(-c2cccnc2)cs1	i	i	12.6µM	i	?	i
O=C(N/N=C/c1cccnc1)C1CC1(c1ccccc1)c1ccccc1 (centres undefined)	i	-67.1	?	i	?	i
SMILES	LASV entry inh	HCMV antiviral	HCV inh	FMDV antiviral	MARV entry inh	Giardia FBPA inh
Cc1ccc2c(c1)-c1c(ssc1=S)C(C)(C)N2C(=O)CSc1nncn1C	?	i	10µM	?	?	i
Cc1ccc(Nc2cc(C)nc3ccccc23)c(C)c1	i	?	32µM	?	10µM	nt
Nc1c(N=Nc2ccc(-c3ccc(N=Nc4cc(S(=O)(=O)O)c5ccccc5c4N)cc3)cc2)cc(S(=O)(=O)O)c2ccccc12	?	nt	nt	nt	14µM	i
Cn1c(=O)c2c(nc(SCC(=O)c3cccs3)n2Cc2ccc(F)cc2)n(C)c1=O	?	i	5µM	i	i	i
O=C(CN1C(=O)NC(Cc2c[nH]c3ccccc23)C1=O)Nc1cccc(S(=O)(=O)N2CCCCCC2)c1 (centres undefined)	i	?	10µM	i	?	i
CCOC(=O)C(=Cc1ccc(N(C)C)cc1)C(=O)c1ccccc1	nt	i	nt	?	nt	nt
Cc1ccc2c(CC(=O)N3CCN(S(=O)(=O)c4cccs4)CC3)coc2c1	i	i	i	?	i	i
Cc1nnnn1/C(=C\c1ccccc1)C(=O)OCC(=O)NC(C)(C)C	i	i	i	17.8µM	6.31µM	i
Cn1c(=O)cc(SCC(=O)N2CCN(c3ccccc3F)CC2)c2ccc(Cl)cc21	i	i	nt	i	i	nt
C#C[C@]1(O)CCC2C3C(=O)C=C4C(Cl)=CCC[C@]4(C)C3CC[C@@]21C (some centres undefined)	i	-79.7	i	i	i	nt
CCOc1ccc2c(c1)C(=NNC(=O)c1ccncc1)c1cc(OCC)ccc1-2	6.3µM	-95	i	i	3.2µM	?
Cc1cccc(CN2C(=O)CC(c3ccc(Cl)cc3)c3c(C)nn(-c4nc(C)cc(C)n4)c32)c1 (centres undefined)	i	i	nt	i	?	nt
Cc1cccc(OCCNC(=O)c2cc(C3CC3)nc3c2cnn3C(C)C)c1	nt	i	nt	i	nt	nt
Cc1nn(-c2nccs2)c2c1C(=O)CC(C)(C)C2Br (centres undefined)	nt	-70	i	i	nt	nt
COc1ccc(OC)c(S(=O)(=O)Nc2ccc3oc(C)c(C(C)=O)c3c2)c1	i	i	i	i	i	i
CCC1CCCCN1Cc1c(O)ccc2c(=O)c(-c3ccccc3)coc12 (centres undefined)	?	-92	i	i	?	i
Cc1ccc(OCCN2CCN(c3ncnc4sc(C)c(C)c34)CC2)cc1	?	-98.8	2.51µM	?	?	i
CCOc1ccc(C(=O)Nc2ccc(S(=O)(=O)N(Cc3ccccc3)c3ccccc3)cc2)cc1	i	-61	nt	i	?	nt
C/C(=N\Nc1nccnc1Cl)c1ccc(O)cc1	nt	i	i	i	nt	?
O=C(Cn1ncc(Cl)c(Cl)c1=O)N1CCOCC1	?	-99	?	i	?	i
COc1ccc(Cl)cc1NC(=O)CN1CCC(NC(=O)C2CC2)CC1	i	-77	i	i	?	i
COc1cc2c(cc1OC)C(C(=O)O)C(c1ccc3c(c1)OCO3)N(C)C2=O (centres undefined)	nt	i	nt	nt	nt	nt
O=C(COc1c(F)c(F)c(C(F)(F)F)c(F)c1F)Nc1ccc(N2CCOCC2)c(Cl)c1	i	i	i	i	i	i
C#CCN1C(C)=C(C(=O)CCO)[C@@H](c2cccc(-n3oo3)c2)C(C(=O)OC)=C1C	nt	nt	nt	i	nt	i
CN(C)CCCNc1nc2sc3c(c2c(=O)n1CCc1ccccc1)CCCCC3	?	?	?	i	7.08µM	i
O=C(Nc1ccc(N2CCN(C(=O)c3ccco3)CC2)c(Cl)c1)c1cc2ccccc2o1	?	-99.3	3.55µM	8.91µM	?	?
CC(=O)C1=C(C)N(Cc2ccccc2)C(=O)N[C@H]1c1cccc(C(F)(F)F)c1	i	-69	?	i	i	i
